These results are taken from the supplement of paper PMC9446081.

± gives the standard deviation of the averaged measurements.

Holding throughout (test): relative enzymatic activity vs untreated control (fraction); higher = less inhibition
Common to all, as to conditions: 100 µM; incubation time: 2 h at 37 C

In one experiment the test system is DNA gyrase. As for the experimental part:
(§1)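 In vitro enzymatic inhibition assays (ProFoldin kits) for 12 purified essential E. coli enzymes or complexes, each treated with 218 active antibacterial compounds at 100 µM for 2 h at 37°C. Read-outs were fluorescence or absorbance (phosphate detection, dye binding), converted to activity via standard curves and expressed relative to untreated DMSO controls.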

The target of a further experiment is DNA helicase (UniProt P0ACB1). How it is done:
as §1

Another experiment has as its target DNA ligase (UniProt B1XA82). As for the experimental part: as §1
A further experiment deals with DNA polymerase (UniProt P10443). How it is done:
as §1

The next experiment deals with DNA primase (UniProt P0ABS7). How it is done: as §1
DNA primase, sequence (P0ABS7 whole entry): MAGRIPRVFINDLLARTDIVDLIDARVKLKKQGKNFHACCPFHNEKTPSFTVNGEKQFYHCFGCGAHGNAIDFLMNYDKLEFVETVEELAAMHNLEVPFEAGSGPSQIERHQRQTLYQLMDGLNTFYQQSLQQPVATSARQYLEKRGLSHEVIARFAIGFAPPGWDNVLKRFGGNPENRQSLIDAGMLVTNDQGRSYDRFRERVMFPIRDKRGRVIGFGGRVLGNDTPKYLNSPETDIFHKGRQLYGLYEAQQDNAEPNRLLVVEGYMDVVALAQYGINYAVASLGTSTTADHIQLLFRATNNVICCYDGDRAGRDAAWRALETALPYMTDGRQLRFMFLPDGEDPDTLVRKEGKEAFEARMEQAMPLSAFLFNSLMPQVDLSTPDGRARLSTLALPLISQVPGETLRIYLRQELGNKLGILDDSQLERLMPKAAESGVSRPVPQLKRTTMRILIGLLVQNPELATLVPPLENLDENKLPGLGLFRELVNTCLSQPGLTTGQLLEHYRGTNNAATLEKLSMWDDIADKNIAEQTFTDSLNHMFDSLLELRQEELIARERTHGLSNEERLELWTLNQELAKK
In the next experiment the target is GlmU (UniProt A7ZTU1). How it is done: as §1
GlmU, sequence (A7ZTU1 whole entry, looked up): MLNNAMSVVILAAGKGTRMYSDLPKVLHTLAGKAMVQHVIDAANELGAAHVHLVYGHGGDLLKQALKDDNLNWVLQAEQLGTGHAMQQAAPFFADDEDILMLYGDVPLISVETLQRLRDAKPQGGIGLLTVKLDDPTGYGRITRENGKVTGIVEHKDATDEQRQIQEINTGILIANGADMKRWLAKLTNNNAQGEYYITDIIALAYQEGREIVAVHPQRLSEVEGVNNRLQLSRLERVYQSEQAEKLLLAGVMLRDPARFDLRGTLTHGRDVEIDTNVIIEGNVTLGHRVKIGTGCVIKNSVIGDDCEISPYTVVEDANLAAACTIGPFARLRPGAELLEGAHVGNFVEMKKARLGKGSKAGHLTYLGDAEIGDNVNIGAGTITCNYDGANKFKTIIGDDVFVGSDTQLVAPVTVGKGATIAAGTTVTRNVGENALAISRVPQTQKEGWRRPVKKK
The target of another experiment is Guanlyate kinase (UniProt Q0TBG1). How it is done:
as §1

The target in another experiment is MurA (UniProt Q3YX52). How it is done:
as §1

For a further experiment, the target named is T1, MurD (UniProt P14900).
T1 sequence (whole entry): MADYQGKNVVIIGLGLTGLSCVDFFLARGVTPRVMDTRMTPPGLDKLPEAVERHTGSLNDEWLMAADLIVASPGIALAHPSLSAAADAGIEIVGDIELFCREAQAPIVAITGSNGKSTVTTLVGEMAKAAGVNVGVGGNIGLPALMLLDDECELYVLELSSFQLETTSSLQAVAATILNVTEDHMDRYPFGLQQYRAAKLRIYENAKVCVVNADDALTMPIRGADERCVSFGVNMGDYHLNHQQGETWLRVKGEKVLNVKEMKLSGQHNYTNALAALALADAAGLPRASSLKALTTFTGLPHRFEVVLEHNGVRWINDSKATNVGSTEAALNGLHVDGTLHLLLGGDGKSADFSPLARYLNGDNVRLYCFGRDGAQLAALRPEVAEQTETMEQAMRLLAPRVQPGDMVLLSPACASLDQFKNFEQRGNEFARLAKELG
How it is done: as §1

The target in the next experiment is T2, MurF (UniProt P11880).
T2 sequence (whole entry): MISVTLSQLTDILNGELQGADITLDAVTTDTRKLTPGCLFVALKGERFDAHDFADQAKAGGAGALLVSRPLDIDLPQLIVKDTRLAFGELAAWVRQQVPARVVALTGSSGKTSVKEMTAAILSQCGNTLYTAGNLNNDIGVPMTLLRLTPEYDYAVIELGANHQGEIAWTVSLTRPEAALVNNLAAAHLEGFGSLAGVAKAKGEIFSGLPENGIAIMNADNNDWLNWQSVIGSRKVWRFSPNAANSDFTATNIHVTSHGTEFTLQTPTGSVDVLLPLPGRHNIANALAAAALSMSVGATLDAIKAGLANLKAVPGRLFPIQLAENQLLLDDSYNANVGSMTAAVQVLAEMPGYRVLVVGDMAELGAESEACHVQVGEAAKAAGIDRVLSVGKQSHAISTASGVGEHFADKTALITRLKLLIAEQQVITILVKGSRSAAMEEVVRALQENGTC
As for the experimental part: as §1

Another experiment has as its system RNA polymerase. How it is done: as §1

DNA polymerase, sequence (P10443 whole entry): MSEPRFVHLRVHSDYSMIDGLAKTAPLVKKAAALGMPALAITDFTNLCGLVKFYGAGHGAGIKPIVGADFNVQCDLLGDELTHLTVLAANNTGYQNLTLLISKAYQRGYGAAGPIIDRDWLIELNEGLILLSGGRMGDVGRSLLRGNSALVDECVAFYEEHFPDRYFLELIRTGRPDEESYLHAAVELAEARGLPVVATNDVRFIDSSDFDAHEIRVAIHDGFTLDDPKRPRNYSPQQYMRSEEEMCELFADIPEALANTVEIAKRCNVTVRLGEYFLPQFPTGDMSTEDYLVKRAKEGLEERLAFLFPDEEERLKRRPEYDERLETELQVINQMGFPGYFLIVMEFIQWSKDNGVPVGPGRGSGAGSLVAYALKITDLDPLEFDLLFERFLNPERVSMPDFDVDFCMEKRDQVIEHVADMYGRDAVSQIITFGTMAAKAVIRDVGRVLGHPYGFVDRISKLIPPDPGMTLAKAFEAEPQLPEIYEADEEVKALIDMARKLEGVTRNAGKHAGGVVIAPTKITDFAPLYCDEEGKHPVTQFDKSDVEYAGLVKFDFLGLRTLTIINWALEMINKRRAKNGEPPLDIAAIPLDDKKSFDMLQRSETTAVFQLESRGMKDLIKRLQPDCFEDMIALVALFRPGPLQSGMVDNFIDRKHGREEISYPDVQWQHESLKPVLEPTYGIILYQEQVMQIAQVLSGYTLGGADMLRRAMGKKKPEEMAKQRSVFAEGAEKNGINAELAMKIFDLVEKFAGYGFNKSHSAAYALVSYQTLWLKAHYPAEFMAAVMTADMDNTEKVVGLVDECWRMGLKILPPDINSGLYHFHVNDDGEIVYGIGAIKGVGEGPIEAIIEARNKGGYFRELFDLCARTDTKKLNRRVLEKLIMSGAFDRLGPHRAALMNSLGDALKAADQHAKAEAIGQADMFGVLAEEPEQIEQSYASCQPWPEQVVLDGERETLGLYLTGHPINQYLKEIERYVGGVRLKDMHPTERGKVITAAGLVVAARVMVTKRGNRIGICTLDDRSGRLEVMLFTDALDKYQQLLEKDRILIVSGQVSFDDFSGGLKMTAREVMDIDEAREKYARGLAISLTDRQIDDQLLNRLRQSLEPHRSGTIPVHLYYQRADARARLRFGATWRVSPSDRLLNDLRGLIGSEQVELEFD
DNA ligase, sequence (B1XA82 whole entry): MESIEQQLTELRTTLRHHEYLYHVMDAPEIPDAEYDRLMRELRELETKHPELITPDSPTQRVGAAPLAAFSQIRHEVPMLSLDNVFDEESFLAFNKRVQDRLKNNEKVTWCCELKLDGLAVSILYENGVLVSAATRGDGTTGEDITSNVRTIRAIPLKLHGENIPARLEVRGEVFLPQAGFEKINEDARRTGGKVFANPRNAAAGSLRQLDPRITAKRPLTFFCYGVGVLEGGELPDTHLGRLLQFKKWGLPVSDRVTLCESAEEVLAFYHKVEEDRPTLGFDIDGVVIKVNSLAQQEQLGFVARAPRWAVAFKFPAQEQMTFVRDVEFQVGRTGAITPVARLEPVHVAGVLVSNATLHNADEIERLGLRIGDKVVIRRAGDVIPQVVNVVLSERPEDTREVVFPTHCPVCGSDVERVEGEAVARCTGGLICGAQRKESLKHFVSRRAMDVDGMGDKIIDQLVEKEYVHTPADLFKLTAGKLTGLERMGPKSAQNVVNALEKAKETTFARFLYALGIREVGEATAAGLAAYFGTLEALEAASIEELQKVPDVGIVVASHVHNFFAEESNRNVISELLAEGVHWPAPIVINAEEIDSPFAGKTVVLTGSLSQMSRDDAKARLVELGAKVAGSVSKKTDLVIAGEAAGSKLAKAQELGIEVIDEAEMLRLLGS
DNA helicase, sequence (P0ACB1 whole entry): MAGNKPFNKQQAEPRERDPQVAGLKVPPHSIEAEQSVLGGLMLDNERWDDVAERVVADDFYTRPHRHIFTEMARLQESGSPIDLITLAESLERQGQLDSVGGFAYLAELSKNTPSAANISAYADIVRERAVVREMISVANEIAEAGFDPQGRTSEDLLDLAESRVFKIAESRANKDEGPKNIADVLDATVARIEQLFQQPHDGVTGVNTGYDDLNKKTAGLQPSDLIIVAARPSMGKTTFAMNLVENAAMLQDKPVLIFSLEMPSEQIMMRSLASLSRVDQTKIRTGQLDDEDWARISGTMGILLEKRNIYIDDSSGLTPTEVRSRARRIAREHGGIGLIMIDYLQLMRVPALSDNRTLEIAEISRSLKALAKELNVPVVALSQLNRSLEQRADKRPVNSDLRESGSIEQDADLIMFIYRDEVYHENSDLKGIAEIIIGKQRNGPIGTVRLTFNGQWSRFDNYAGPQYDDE
Guanlyate kinase, sequence (Q0TBG1 whole entry): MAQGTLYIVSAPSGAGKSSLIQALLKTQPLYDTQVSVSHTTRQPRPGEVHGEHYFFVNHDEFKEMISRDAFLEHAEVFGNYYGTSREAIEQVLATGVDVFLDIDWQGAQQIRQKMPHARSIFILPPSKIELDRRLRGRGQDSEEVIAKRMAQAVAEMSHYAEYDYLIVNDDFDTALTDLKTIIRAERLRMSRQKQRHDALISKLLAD
MurA, sequence (Q3YX52 whole entry): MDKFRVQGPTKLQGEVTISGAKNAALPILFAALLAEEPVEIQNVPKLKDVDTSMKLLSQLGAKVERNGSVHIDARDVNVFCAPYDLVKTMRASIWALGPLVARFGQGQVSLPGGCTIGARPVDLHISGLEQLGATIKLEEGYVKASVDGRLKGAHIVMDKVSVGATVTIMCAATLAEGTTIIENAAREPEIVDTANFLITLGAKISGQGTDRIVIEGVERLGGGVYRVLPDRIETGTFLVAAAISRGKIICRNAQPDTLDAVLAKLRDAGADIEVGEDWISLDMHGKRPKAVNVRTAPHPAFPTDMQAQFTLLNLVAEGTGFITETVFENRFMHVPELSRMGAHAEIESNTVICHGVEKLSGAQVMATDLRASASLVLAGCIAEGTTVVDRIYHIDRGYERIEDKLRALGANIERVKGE

Take `NCc1ccccc1CC(=O)NC1C(=O)N2C(C(=O)O)=C(CSc3nnnn3CC(=O)O)CSC12` (centres undefined): the relative enzymatic activity with DNA gyrase was determined as 1.03 ± 0.026; in the experiment with DNA helicase it was 0.487 ± 0.014; in the experiment with DNA ligase, 1.19 ± 0.037; with DNA polymerase, 1.38 ± 0.51; with DNA primase, 0.683 ± 0.18; in the experiment with GlmU, 1.05 ± 0.23. Moreover, the relative enzymatic activity with Guanlyate kinase amounted to 0.988 ± 0.13; with MurA, 0.08776 ± 0.00022; in the experiment with MurD, 0.581 ± 0.39; with MurF, 0.979 ± 0.2; in the experiment with RNA polymerase, 0.979 ± 0.23.

Turning to `C[C@H]1c2cccc(O)c2C(=O)C2=C(O)[C@]3(O)C(=O)[C@@H](C(N)=O)C(=O)[C@@H](N(C)C)[C@@H]3[C@@H](O)[C@@H]21`, the relative enzymatic activity in the experiment with DNA gyrase was 0.782 ± 0.34; with DNA helicase, 0.508 ± 0.05; with DNA ligase, 0.954 ± 0.14; with DNA polymerase, 1.17 ± 0.29; with DNA primase, 0.8317 ± 0.0057; in the experiment with GlmU it was 0.934 ± 0.018. Further, the relative enzymatic activity with Guanlyate kinase was found to be 0.958 ± 0.081; with MurA it was 0.673 ± 0.19; with MurD, 0.601 ± 0.41; with MurF it was 0.937 ± 0.26; in the experiment on RNA polymerase it was 0.882 ± 0.078.

On to `CN[C@H]1CN(c2ccc3c(=O)c(C(=O)O)cn(-c4nccs4)c3n2)C[C@@H]1OC`, for which the relative enzymatic activity is 0.253 ± 0.27 in the experiment on DNA gyrase; 0.18 ± 0.16 in the experiment with DNA helicase; 0.706 ± 0.08 with DNA ligase; 0.641 ± 0.27 with DNA polymerase; 0.622 ± 0.13 with DNA primase; 1 ± 0.039 with GlmU. The relative enzymatic activity came to 0.851 ± 0.064 with Guanlyate kinase; 0.603 ± 0.14 with MurA; 0.58 ± 0.36 with MurD; 0.955 ± 0.21 with MurF; 0.769 ± 0.11 with RNA polymerase.

As for `CCCN1C[C@H](C)[C@@H](O)[C@](C)(O)[C@@H](CC)OC(=O)[C@H](C)[C@@H](O[C@H]2C[C@@](C)(OC)[C@@H](O)[C@H](C)O2)[C@H](C)[C@@H](O[C@@H]2O[C@H](C)C[C@H](N(C)C)[C@H]2O)[C@](C)(O)C[C@H]1C`, the relative enzymatic activity amounted to 0.764 ± 0.38 in the experiment with DNA gyrase; 0.556 ± 0.17 with DNA helicase; 0.802 ± 0.014 with DNA ligase; 1.09 ± 0.11 with DNA polymerase; 0.868 ± 0.012 in the experiment with DNA primase; 1.073 ± 0.0078 with GlmU. For the same compound, the relative enzymatic activity stood at 0.858 ± 0.12 in the experiment with Guanlyate kinase; 0.761 ± 0.074 with MurA; 0.596 ± 0.42 in the experiment with MurD; 0.968 ± 0.17 in the experiment with MurF; 0.766 ± 0.12 with RNA polymerase.

For the compound `C=C1c2cccc(O)c2C(=O)C2=C(O)C3(O)C(=O)C(C(N)=O)=C(O)C(N(C)C)C3C(O)C12.Cl` (centres undefined), the relative enzymatic activity in the experiment with DNA gyrase worked out at 0.0714 ± 0.1; with DNA helicase, 0.143 ± 0.031; with DNA ligase, 0.963 ± 0.19; with DNA polymerase, 0.187 ± 0.022; in the experiment with DNA primase, 0.399 ± 0.077; with GlmU, 1 ± 0.011. In addition, the relative enzymatic activity with Guanlyate kinase is 0.376 ± 0.018; with MurA, 0.0701 ± 0.026; in the experiment with MurD it was 0.62 ± 0.43; with MurF it was 0.937 ± 0.28; with RNA polymerase, 0.052 ± 0.025.

As for `Cl.O=C1CC2(CCCC2)CC(=O)N1CCCCN1CCN(c2ncccn2)CC1`, the relative enzymatic activity came out at 0.812 ± 0.33 in the experiment on DNA gyrase; 0.485 ± 0.034 with DNA helicase; 0.999 ± 0.1 with DNA ligase; 1.05 ± 0.045 in the experiment with DNA polymerase; 0.81 ± 0.029 with DNA primase; 1.03 ± 0.042 with GlmU. For the same compound, the relative enzymatic activity with Guanlyate kinase was found to be 1 ± 0.013; in the experiment with MurA, 0.865 ± 0.1; with MurD, 0.609 ± 0.44; with MurF, 0.97 ± 0.21; in the experiment on RNA polymerase, 0.83 ± 0.039.

With `CN1CCN(c2c(F)cc3c(=O)c(C(=O)O)cn4c3c2SCC4)CC1`, the relative enzymatic activity was 0.0039 ± 0.0055 in the experiment with DNA gyrase; 0.623 ± 0.2 in the experiment with DNA helicase; 1.02 ± 0.03 with DNA ligase; 1.21 ± 0.25 with DNA polymerase; 0.807 ± 0.022 in the experiment with DNA primase; 0.952 ± 0.026 in the experiment with GlmU. Besides, the relative enzymatic activity was 0.926 ± 0.19 with Guanlyate kinase; 0.7644 ± 0.0074 with MurA; 0.608 ± 0.44 in the experiment with MurD; 0.899 ± 0.27 with MurF; 0.844 ± 0.023 in the experiment with RNA polymerase.

In the case of `CC1(C)S[C@@H]2[C@H](NC(=O)[C@H](N)c3ccccc3)C(=O)N2[C@H]1C(=O)OCOC(=O)[C@@H]1N2C(=O)C[C@H]2S(=O)(=O)C1(C)C`, the relative enzymatic activity with DNA gyrase was found to be 0.828 ± 0.25; in the experiment with DNA helicase it was 0.472 ± 0.23; with DNA ligase it was 0.742 ± 0.024; with DNA polymerase it was 0.512 ± 0.72; in the experiment with DNA primase, 0.809 ± 0.025; in the experiment with GlmU it was 0.994 ± 0.012. In addition, the relative enzymatic activity came to 0.946 ± 0.046 with Guanlyate kinase; 0.6 ± 0.24 with MurA; 0.58 ± 0.38 with MurD; 1.11 ± 0.15 with MurF; 0.868 ± 0.042 in the experiment on RNA polymerase.

`Cc1cc(C2CCCCC2)n(O)c(=O)c1.NCCO`: the relative enzymatic activity with DNA gyrase came out at 1.114 ± 0.0086; with DNA helicase it was 0.546 ± 0.12; with DNA ligase, 1.28 ± 0.12; with DNA polymerase it was 1.29 ± 0.34; in the experiment with DNA primase, 0.751 ± 0.22; with GlmU it was 1.12 ± 0.0031. The relative enzymatic activity with Guanlyate kinase was 1.05 ± 0.04; with MurA, 0.975 ± 0.045; in the experiment with MurD, 0.678 ± 0.45; with MurF it was 1.02 ± 0.2; with RNA polymerase, 0.8877 ± 0.0077.
